This is part of a sample that, as a whole, favours compounds with a hit. Of some 79,000 tested, about 15% had one in any assay. The source made the active and inactive calls. No stated cut-off is given here; in the data, active means growth inhibition above about 70%; inactive means the rest.
Columns and labels:
[1] = NCI Yeast Anticancer Drug Screen. Data for the rad52 strain (AID 147);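 further: 0% = growth of vehicle-treated control cultures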; details: S. cerevisiae rad52 mutant growth inhibition, active compounds read high
How it was run: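 Compounds are applied to a genetically defined yeast strain lacking normal DNA damage repair, and inhibition of growth is expressed relative to cultures given vehicle only.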

[2] = NCI Yeast Anticancer Drug Screen. Data for the wt1 strain (AID 149);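 further: 0% = growth of vehicle-treated wt1 cultures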; details: S. cerevisiae wt1 strain (SPY 50644) growth inhibition, active compounds read high
How it was run: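 Yeast wt1 strain exposed to compounds; growth inhibition measured relative to vehicle-treated controls.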

[3] = NCI Yeast Anticancer Drug Screen. Data for the rad50EPP+ strain (AID 151);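 further: 0% = growth of vehicle-treated control cultures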; details: S. cerevisiae rad50 mutant strain, active compounds read high
How it was run: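 Compounds were applied to the rad50EPP+ yeast strain, which bears a defined DNA repair alteration, and growth inhibition was determined relative to vehicle-treated cultures.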

[4] = NCI Yeast Anticancer Drug Screen. Data for the mgt1 strain (AID 153); details: S. cerevisiae mgt1 mutant growth inhibition, active compounds read high
How it was run: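 Strain: mgt1 yeast, one of a set carrying defined DNA damage repair or cell cycle control alterations. Compound-treated growth compared with vehicle.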

[5] = NCI Yeast Anticancer Drug Screen. Data for the rad50 strain (AID 155);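 further: 0% = growth of vehicle-only cultures of the same strain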; details: S. cerevisiae rad50 strain growth inhibition, active compounds read high
How it was run: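 Yeast carrying a defined DNA repair defect were exposed to test compounds, and growth was compared with vehicle-treated controls to give percent inhibition.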

[6] = NCI Yeast Anticancer Drug Screen. Data for the mec2-1 strain (AID 157); details: S. cerevisiae mec2-1 strain, active compounds read high
How it was run: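 Strain: mec2-1 (DNA repair/cell cycle alteration). Compound exposure, then growth measured; inhibition expressed relative to vehicle.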

[7] = NCI Yeast Anticancer Drug Screen. Data for the rad14 strain (AID 159);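 further: 0% = growth of vehicle-treated control cultures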; details: S. cerevisiae rad14 strain growth inhibition, active compounds read high
How it was run: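 Yeast cells carrying a defined DNA-repair defect were exposed to compounds, and growth inhibition was calculated relative to vehicle-treated control cultures.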

[8] = NCI Yeast Anticancer Drug Screen. Data for the sgs1 mgt1 strain (AID 161);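 further: 0% = growth of cultures given vehicle only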; details: S. cerevisiae sgs1 mgt1 strain, active compounds read high
How it was run: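 Test agents were incubated with a DNA-repair-mutant yeast strain. Growth was then read and compared against vehicle-treated controls.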

[9] = NCI Yeast Anticancer Drug Screen. Data for the CLN2oe strain (AID 163);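 further: 0% = growth of vehicle-only control cultures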; details: S. cerevisiae CLN2oe strain, active compounds read high
How it was run: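 Growth of a genetically modified yeast strain is measured after compound exposure and compared with cultures given vehicle alone.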

[10] = NCI Yeast Anticancer Drug Screen. Data for the cln2 rad14 strain (AID 165);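 further: 0% = growth equal to vehicle treated cultures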; details: S. cerevisiae cln2 rad14 strain, active compounds read high
How it was run: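 Compounds are applied to the cln2 rad14 yeast strain, and growth is then compared with that of vehicle-treated cultures to give inhibition.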

[11] = NCI Yeast Anticancer Drug Screen. Data for the bub3 strain (AID 167); details: S. cerevisiae bub3 mutant strain, active compounds read high
How it was run: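 Compounds were applied to a genetically altered yeast strain carrying a cell-cycle control defect. Growth inhibition was scored against vehicle-treated controls.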

[12] = NCI Yeast Anticancer Drug Screen. Data for the wt2 strain (AID 169);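 further: 0% = growth of vehicle-treated yeast cultures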; details: S. cerevisiae wt2 strain growth inhibition, active compounds read high
How it was run: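 This strain belongs to a panel of yeast strains with defined genetic alterations in DNA damage repair or cell cycle control. Compounds are applied, and growth inhibition is measured against vehicle-treated cultures.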

[13] = NCI Yeast Anticancer Drug Screen. Data for the mlh1 strain (AID 171);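 further: 0% = growth of vehicle-treated control cultures of the same strain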; details: S. cerevisiae mlh1 strain growth inhibition, active compounds read high
How it was run: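 Growth of the mutant yeast strain after compound exposure, expressed as inhibition relative to vehicle-only controls.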

[14] = NCI Yeast Anticancer Drug Screen. Data for the sgs1 strain (AID 173);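 further: 0% = growth of vehicle-only control cultures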; details: S. cerevisiae sgs1 mutant, active compounds read high
How it was run: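 Growth of a yeast strain bearing a defined genetic alteration is measured after compound treatment. Inhibition is expressed relative to vehicle-only controls.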

[15] = NCI Yeast Anticancer Drug Screen. Data for the mlh1 rad18 strain (AID 175); details: S. cerevisiae mlh1 rad18 strain growth inhibition, active compounds read high
How it was run: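 Read-out is yeast growth inhibition, calculated against vehicle-only controls. The compound was applied to a strain engineered with DNA damage repair alterations.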

[16] = NCI Yeast Anticancer Drug Screen. Data for the rad18 strain (AID 177); details: S. cerevisiae rad18 mutant growth inhibition, active compounds read high
How it was run: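 Growth of the mutant yeast strain after compound exposure, normalised to vehicle-only cultures.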

[17] = at 5.0 µM (retest, dose inferred, filed as 0.5)
[18] = at 50.0 µM (retest, dose inferred, filed as 5.0)

Measured: growth inhibition

N#C/C(=C\c1cccc(OCc2ccccc2)c1)c1ccc([N+](=O)[O-])cc1
active: [5]; [18] 97% | [6]; [18] 96% | [15]; [18] 98%
inactive: [1]; at 1.2 µM -24% | [1]; at 3.7 µM -19% | [1]; at 11.0 µM -26% | [1]; at 33.0 µM -28% | [1]; at 100.0 µM -37% | [2]; at 1.2 µM -18% | [2]; at 3.7 µM -4% | [2]; at 11.0 µM -22% | [2]; at 33.0 µM -28% | [2]; at 100.0 µM -33% | [3]; at 1.2 µM -66% | [3]; at 3.7 µM -49% | [3]; at 11.0 µM -63% | [3]; at 33.0 µM -82% | [3]; at 100.0 µM -88% | [4]; at 1.2 µM -35% | [4]; at 3.7 µM -29% | [4]; at 11.0 µM -61% | [4]; at 33.0 µM -53% | [4]; at 100.0 µM -71% | [5]; at 1.2 µM -5% | [5]; at 3.7 µM -25% | [5]; [17] 53% | [5]; at 11.0 µM -22% | [5]; at 33.0 µM -23% | [5]; at 50.0 µM 10.9% | [5]; at 100.0 µM -23% | [6]; at 1.2 µM -88% | [6]; at 3.7 µM -74% | [6]; [17] 61% | [6]; at 11.0 µM -81% | [6]; at 33.0 µM -91% | [6]; at 50.0 µM 14.2% | [6]; at 100.0 µM -96% | [7]; at 1.2 µM -43% | [7]; at 3.7 µM -48% | [7]; at 11.0 µM -24% | [7]; at 33.0 µM -51% | [7]; at 100.0 µM -84% | [8]; [17] -10% | [8]; [18] 43% | [8]; at 50.0 µM 27.9% | [9]; at 1.2 µM 11% | [9]; at 3.7 µM -17% | [9]; at 11.0 µM -28% | [9]; at 33.0 µM -31% | [9]; at 100.0 µM -39% | [10]; [17] 33% | [10]; [18] 43% | [10]; at 50.0 µM 0.05% | [11]; at 1.2 µM -28% | [11]; at 3.7 µM -42% | [11]; [17] -5% | [11]; at 11.0 µM -37% | [11]; at 33.0 µM -40% | [11]; [18] 29% | [11]; at 50.0 µM 61.1% | [11]; at 100.0 µM -60% | [12]; at 1.2 µM -34% | [12]; at 3.7 µM -43% | [12]; at 11.0 µM -49% | [12]; at 33.0 µM -61% | [12]; at 100.0 µM -75% | [13]; at 1.2 µM -44% | [13]; at 3.7 µM -41% | [13]; at 11.0 µM -51% | [13]; at 33.0 µM -64% | [13]; at 100.0 µM -72% | [14]; at 1.2 µM -39% | [14]; at 3.7 µM -47% | [14]; at 11.0 µM -64% | [14]; at 33.0 µM -54% | [14]; at 100.0 µM -59% | [15]; [17] 50% | [15]; at 50.0 µM 15.2% | [16]; at 1.2 µM -26% | [16]; at 3.7 µM -29% | [16]; at 11.0 µM -24% | [16]; at 33.0 µM -49% | [16]; at 100.0 µM -36%

Oc1c(Br)cc(Br)cc1C1CCCCC1
inactive: [1]; at 1.2 µM -13% | [1]; at 3.7 µM -10% | [1]; at 11.0 µM -2% | [2]; at 1.2 µM -21% | [2]; at 3.7 µM -12% | [2]; at 11.0 µM -6% | [3]; at 1.2 µM 9% | [3]; at 3.7 µM 9% | [3]; at 11.0 µM 23% | [3]; at 33.0 µM 39% | [4]; at 1.2 µM 8% | [4]; at 3.7 µM 13% | [4]; at 11.0 µM 22% | [5]; at 1.2 µM -8% | [5]; at 3.7 µM -9% | [5]; [17] 39% | [5]; at 11.0 µM 5% | [6]; at 1.2 µM -9% | [6]; at 3.7 µM -3% | [6]; at 11.0 µM 5% | [7]; at 1.2 µM -22% | [7]; at 3.7 µM -4% | [7]; at 11.0 µM 3% | [8]; [17] -16% | [9]; at 1.2 µM 22% | [9]; at 3.7 µM 13% | [9]; at 11.0 µM 27% | [10]; [17] 41% | [11]; at 1.2 µM 7% | [11]; at 3.7 µM 19% | [11]; [17] 4% | [11]; at 11.0 µM 25% | [12]; at 1.2 µM -23% | [12]; at 3.7 µM -22% | [12]; at 11.0 µM -15% | [13]; at 1.2 µM -26% | [13]; at 3.7 µM -12% | [13]; at 11.0 µM -5% | [14]; at 1.2 µM -25% | [14]; at 3.7 µM -16% | [14]; at 11.0 µM 10% | [15]; [17] 44% | [16]; at 1.2 µM -16% | [16]; at 3.7 µM 1% | [16]; at 11.0 µM 15%
active: [1]; at 33.0 µM 97% | [1]; at 100.0 µM 98% | [2]; at 33.0 µM 97% | [2]; at 100.0 µM 98% | [3]; at 100.0 µM 87% | [4]; at 33.0 µM 97% | [4]; at 100.0 µM 98% | [5]; at 33.0 µM 95% | [5]; [18] 99% | [5]; at 50.0 µM 89.2% | [5]; at 100.0 µM 96% | [6]; [17] 71% | [6]; at 33.0 µM 96% | [6]; [18] 99% | [6]; at 50.0 µM 90.8% | [6]; at 100.0 µM 98% | [7]; at 33.0 µM 97% | [7]; at 100.0 µM 98% | [8]; [18] 98% | [8]; at 50.0 µM 91.8% | [9]; at 33.0 µM 98% | [9]; at 100.0 µM 99% | [10]; [18] 99% | [10]; at 50.0 µM 89.6% | [11]; at 33.0 µM 96% | [11]; [18] 98% | [11]; at 50.0 µM 89.8% | [11]; at 100.0 µM 97% | [12]; at 33.0 µM 91% | [12]; at 100.0 µM 96% | [13]; at 33.0 µM 91% | [13]; at 100.0 µM 96% | [14]; at 33.0 µM 95% | [14]; at 100.0 µM 97% | [15]; [18] 100% | [15]; at 50.0 µM 87.1% | [16]; at 33.0 µM 93% | [16]; at 100.0 µM 97%

NNc1c(F)c(F)cc(F)c1F
inactive: [1]; at 1.2 µM -11% | [1]; at 3.7 µM -19% | [1]; at 11.0 µM -21% | [1]; at 33.0 µM -11% | [1]; at 100.0 µM 21% | [2]; at 1.2 µM -28% | [2]; at 3.7 µM -27% | [2]; at 11.0 µM -20% | [2]; at 33.0 µM -26% | [2]; at 100.0 µM -14% | [3]; at 1.2 µM 2% | [3]; at 3.7 µM -1% | [3]; at 11.0 µM 21% | [3]; at 33.0 µM 54% | [4]; at 1.2 µM -17% | [4]; at 3.7 µM -23% | [4]; at 11.0 µM -17% | [4]; at 33.0 µM -6% | [4]; at 100.0 µM 7% | [5]; at 1.2 µM -15% | [5]; at 3.7 µM -22% | [5]; [17] -16% | [5]; at 11.0 µM -18% | [5]; at 33.0 µM -15% | [5]; [18] 8% | [5]; at 50.0 µM 24.8% | [5]; at 100.0 µM 25% | [6]; at 1.2 µM -37% | [6]; at 3.7 µM -35%
active: [3]; at 100.0 µM 82%
